Data on ten sequences can be found in article PMC8384837, “Expanding the binding specificity for RNA recognition by a PUF domain”.

Holding throughout (assay): yeast three-hybrid, YBZ-1, SC-Leu-His + 0.5 mM 3-AT, 4 days
Common to all, as to conditions: tags: N-Gal4 AD-HA kept; label: inside an RPR1-promoter hybrid RNA with tandem MS2 sites; ssRNA

The target of one assay is PUM1 PUF domain R4-MNA (Homo sapiens, UniProt Q14671 828-1176, N971M;H972N;Q975A). A digest of the protocol: (§1)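 Matching RNA elements and Pumilio-1 PUF domain libraries, randomized at the three base-contacting residues of every repeat, were co-expressed from a centromeric plasmid in strain YBZ-1 (LexA–MS2 coat fusion, HIS3 reporter). The repeat regions were PCR-amplified and Illumina-sequenced from cells grown four days on SC-Leu (input) or SC-Leu-His + 0.5 mM 3-AT (selection). The interaction score is the log change in variant frequency from input to selection. It is computed in log2, with a pseudocount of 1 for absent variants.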

The target of a further assay is PUM1 PUF domain R3-FRA (Homo sapiens, UniProt Q14671 828-1176, C935F;Q939A). In short, it runs like this: as §1
Another assay concerns the target PUM1 PUF domain R3-PHL (Homo sapiens, UniProt Q14671 828-1176, C935P;R936H;Q939L). In short, it runs like this:
as §1

In a further assay the target is PUM1 PUF domain R2-LWL (Homo sapiens, UniProt Q14671 828-1176, N899L;Y900W;Q903L). In short, it runs like this:
as §1

For another assay, the target named is PUM1 PUF domain R8-QYG (Homo sapiens, UniProt Q14671 828-1176, N1122Q;Q1126G). In short, it runs like this: as §1
The next assay deals with PUM1 PUF domain R5-STR (Homo sapiens, UniProt Q14671 828-1176, C1007S;R1008T;Q1011R). In short, it runs like this: as §1
The target of another assay is PUM1 PUF domain R5-AFF (Homo sapiens, UniProt Q14671 828-1176, C1007A;R1008F;Q1011F). A digest of the protocol:
as §1

The next assay concerns the target PUM1 PUF domain R1-MWR (Homo sapiens, UniProt Q14671 828-1176, S863M;R864W;Q867R). In short, it runs like this:
as §1

The next assay has as its target PUM1 PUF domain R5-KRN (Homo sapiens, UniProt Q14671 828-1176, C1007K;Q1011N). In short, it runs like this: as §1
For another assay, the target named is PUM1 PUF domain R2-KRA (Homo sapiens, UniProt Q14671 828-1176, N899K;Y900R;Q903A). In short, it runs like this:
as §1

Turning to “GGCUAGAACUAGUGGAUCCCCCGGCGCCCGGCGGCUCGAGCCCGGGUAAGUGUAUAUAGUCUGCAUGCCGCCGGGCGCCAUGCCUGCAGGUCGACUCUAGAAAACAUG”, the binding signal with PUM1 PUF domain R4-MNA is 4.12 log2 enrichment (interaction score). In the case of “GGCUAGAACUAGUGGAUCCCCCGGCGCCCGGCGGCUCGAGCCCGGGUAAGUGUAAGUAGUCUGCAUGCCGCCGGGCGCCAUGCCUGCAGGUCGACUCUAGAAAACAUG”, the binding signal with PUM1 PUF domain R3-FRA was 5.49 log2 enrichment (interaction score). With “GGCUAGAACUAGUGGAUCCCCCGGCGCCCGGCGGCUCGAGCCCGGGUAAGUGUAAUUAGUCUGCAUGCCGCCGGGCGCCAUGCCUGCAGGUCGACUCUAGAAAACAUG”, the binding signal with PUM1 PUF domain R3-FRA was 1.3 log2 enrichment (interaction score); with PUM1 PUF domain R3-PHL, 4.16 log2 enrichment (interaction score). Take “GGCUAGAACUAGUGGAUCCCCCGGCGCCCGGCGGCUCGAGCCCGGGUAAGUGUAAAUAGUCUGCAUGCCGCCGGGCGCCAUGCCUGCAGGUCGACUCUAGAAAACAUG”: the binding signal in the assay with PUM1 PUF domain R2-LWL is 1.87 log2 enrichment (interaction score); with PUM1 PUF domain R8-QYG it was 3.24 log2 enrichment (interaction score); with PUM1 PUF domain R5-STR it was 1.08 log2 enrichment (interaction score); with PUM1 PUF domain R5-AFF, 2.83 log2 enrichment (interaction score). In the case of “GGCUAGAACUAGUGGAUCCCCCGGCGCCCGGCGGCUCGAGCCCGGGUAAGUGUAAAAAGUCUGCAUGCCGCCGGGCGCCAUGCCUGCAGGUCGACUCUAGAAAACAUG”, the binding signal in the assay with PUM1 PUF domain R2-LWL is 6.07 log2 enrichment (interaction score). Consider “GGCUAGAACUAGUGGAUCCCCCGGCGCCCGGCGGCUCGAGCCCGGGUAAGUGUAAAUCGUCUGCAUGCCGCCGGGCGCCAUGCCUGCAGGUCGACUCUAGAAAACAUG”, for which the binding signal with PUM1 PUF domain R1-MWR was 3.03 log2 enrichment (interaction score).

With “GGCUAGAACUAGUGGAUCCCCCGGCGCCCGGCGGCUCGAGCCCGGGUAAGUGUAAAUUGUCUGCAUGCCGCCGGGCGCCAUGCCUGCAGGUCGACUCUAGAAAACAUG”, in the assay with PUM1 PUF domain R1-MWR, the binding signal is 3.06 log2 enrichment (interaction score). Take “GGCUAGAACUAGUGGAUCCCCCGGCGCCCGGCGGCUCGAGCCCGGGUAAGUGUCAAUAGUCUGCAUGCCGCCGGGCGCCAUGCCUGCAGGUCGACUCUAGAAAACAUG”: the binding signal was 4.24 log2 enrichment (interaction score) with PUM1 PUF domain R5-KRN and 5.88 log2 enrichment (interaction score) with PUM1 PUF domain R5-STR. With “GGCUAGAACUAGUGGAUCCCCCGGCGCCCGGCGGCUCGAGCCCGGGUAAGCGUAAAUAGUCUGCAUGCCGCCGGGCGCCAUGCCUGCAGGUCGACUCUAGAAAACAUG”, the binding signal in the assay with PUM1 PUF domain R8-QYG was 3.1 log2 enrichment (interaction score).

Consider “GGCUAGAACUAGUGGAUCCCCCGGCGCCCGGCGGCUCGAGCCCGGGUAAGUGUAAAGAGUCUGCAUGCCGCCGGGCGCCAUGCCUGCAGGUCGACUCUAGAAAACAUG”, for which the binding signal in the assay with PUM1 PUF domain R2-KRA is 4.63 log2 enrichment (interaction score).
